Assay outcomes from PubChem BioAssay.
Compounds with a hit are over-represented: about 6.7% of the library has one in this group of screens.
C diff growth = blocks growth of Clostridium difficile | Clostridium difficile clinical isolate growth, OD600, 24 h; stronger effect = lower value | growth activity, negative = inhibition, % at 16 µg/mL (by protocol) | actives 0.25% (n = 86,000) | AID 1259249;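 active = mean growth activity at or below -80% and every replicate also at or below -80%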;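 note: 0% = DMSO wells and -100% = levofloxacin 16 µg/mL wells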
Pf Dd2 inh = P. falciparum Dd2 growth inhibition; activity change, % at 10 µM; SYBR Green, 72 h; stronger effect = lower value; AID 1159554; actives 2.3% (n = 94,000); in the data active = activity change below about -80%
Tcruzi prolif = T. cruzi proliferation inhibition | T. cruzi beta-gal in NIH3T3, GalScreen luminescence, 90 h | inhibition, % at 8.34 µM | actives 5.9% (n = 77,000);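 active = mean inhibition above about 93%, with at least 55% of replicates each passing it, limit read from the data, passing the limit was not always enough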
An asterisk follows results filed as active; . = no result shown; ! = not confirmed by another sample.

SMILES	C diff growth	Pf Dd2 inh	Tcruzi prolif
CC(C)NC(=O)N(C)C[C@@H]1Oc2ccc(NC(=O)CCCCCC(=O)Nc3ccccc3N)cc2CC(=O)N([C@@H](C)CO)C[C@H]1C	-5.8	22.4	-1.0
COc1ccc(NC(=O)N(C)C[C@@H]2Oc3c(NC(=O)Nc4ccccc4)cccc3C(=O)N([C@H](C)CO)C[C@@H]2C)cc1	5.8	-16.8	8.1
Cc1noc(C)c1S(=O)(=O)Nc1cccc2c1O[C@H](CN(C)C(=O)Nc1ccccc1)[C@H](C)CN([C@@H](C)CO)C2=O	-4.7	-20.2	-1.7
C[C@@H]1CN([C@@H](C)CO)C(=O)Cc2cc(NC(=O)Nc3ccc(F)cc3)ccc2O[C@H]1CN(C)CC1CCCCC1	9.7	-88.7*	21.4
C[C@@H]1CN([C@H](C)CO)C(=O)c2cc(-c3cccc(C#N)c3)cnc2O[C@H]1CN(C)Cc1ccncc1	5.3	-8.1	-16.1
O=C(C[C@H]1CC[C@@H]2[C@H](COC[C@H](O)CN2C(=O)Nc2ccc(C(F)(F)F)cc2)O1)NC1Cc2ccccc2C1	-100.0*!	-14.0	38.4
CC(C)c1cn(CC[C@H]2CC[C@@H](NC(=O)Nc3cc(Cl)cc(Cl)c3)[C@@H](CO)O2)nn1	.	-45.1	2.1
C[C@H](CO)N1C[C@H](C)[C@H](CN(C)Cc2ccc(C(F)(F)F)cc2)OCCCC[C@H](C)Oc2ccc(NS(=O)(=O)c3cn(C)cn3)cc2C1=O	14.7	-25.7	68.3
O=C(C[C@H]1C[C@@H]2c3cc(NC(=O)NC4CCCC4)ccc3O[C@@H]2[C@H](CO)O1)NCCc1ccccc1	11.2	-7.5	.
COc1ccc(CN(C)C[C@@H]2Oc3ccc(NC(=O)Cc4cn(C)c5ccccc45)cc3C(=O)N([C@@H](C)CO)C[C@H]2C)cc1	-4.3	-30.0	38.6
O=C(Nc1ccc(C(F)(F)F)cc1)N1[C@@H]2CNC[C@H]1C2c1ccc(-c2ccc(F)cc2)cc1 (stereo partly specified)	-98.9*	24.6	.
Cc1ccc(-c2ccc(C3[C@@H]4CN(S(=O)(=O)c5cccc(C)c5)C[C@H]3N4)cc2)cc1 (stereo partly specified)	-94.9*	-42.5	.
C[C@@H]1CN([C@H](C)CO)C(=O)Cc2cc(NC(=O)C3CC3)ccc2O[C@H]1CN(C)Cc1ccc(-c2ccccc2)cc1	-0.4	5.1	15.7
O=C(C1CC1)N1CCCCN2[C@@H](CO)[C@@H](c3ccc(-c4ccncc4)cc3)[C@@H]2C1	-5.3	17.2	-131.8
C[C@@H]1CN([C@@H](C)CO)C(=O)c2cccc(NC(=O)Nc3ccc4c(c3)OCO4)c2O[C@@H]1CN(C)C(=O)Nc1ccc2c(c1)OCO2	-4.2	-89.6*	-3.1
Cc1noc(C)c1S(=O)(=O)Nc1ccc2c(c1)CC(=O)N([C@H](C)CO)C[C@@H](C)[C@@H](CN(C)C(=O)Nc1ccc3c(c1)OCO3)O2	-7.4	-49.8	9.6
Cc1ccc(S(=O)(=O)N(C)C[C@H]2OCCCC[C@@H](C)Oc3ccc(NC(=O)C4CCCCC4)cc3C(=O)N([C@@H](C)CO)C[C@H]2C)cc1	-3.6	-56.6	29.0
COc1ccc(NC(=O)Nc2ccc3c(c2)[C@@H]2C[C@@H](CC(=O)N(C)C)O[C@@H](CO)[C@@H]2O3)cc1	-1.3	-16.6	-4.5
CCCNC(=O)C[C@@H]1CC[C@@H]2[C@H](COc3ccc(NC(=O)COC)cc3C(=O)N2C)O1	1.8	3.0	-27.5
C[C@H]1CN([C@@H](C)CO)C(=O)c2cc(C#CC3CC3)cnc2O[C@@H]1CN(C)C(=O)Cc1ccccn1	.	8.4	34.7
C[C@@H]1CCCCO[C@H](CN(C)C(=O)Nc2cccc3ccccc23)[C@@H](C)CN([C@H](C)CO)C(=O)c2cc(NC(=O)Nc3ccc(F)cc3)ccc2O1	-2.6	-34.3	69.0
C[C@H]1CN([C@@H](C)CO)C(=O)c2cc(NC(=O)Cc3cn(C)c4ccccc34)ccc2O[C@@H]1CN(C)CC1CC1	3.7	-82.8*	.
O=C(C[C@@H]1CC[C@@H]2[C@H](COC[C@H](O)CN2Cc2ccc(C(F)(F)F)cc2)O1)NCCc1ccccc1	8.9	-13.5	.
O=C(O)C[C@H]1CC[C@@H](NC(=O)CCN2CCCCC2)[C@@H](CO)O1	1.9	22.5	.
CCCC(=O)N1CCC2(CC1)CN(Cc1cccnc1)[C@@H](CO)c1[nH]c3cc(OC)ccc3c12	44.7	-89.5*	.
SMILES	C diff growth	Pf Dd2 inh	Tcruzi prolif
COc1cccc(-c2ccc(C3[C@H]4CNC[C@@H]3N4C(=O)Nc3ccc(C(F)(F)F)cc3)cc2)c1 (stereo partly specified)	-94.1*!	8.8	.
CNC[C@H]1Oc2cc(C#Cc3cccc(OC)c3)ccc2S(=O)(=O)N([C@@H](C)CO)C[C@@H]1C	4.6	-45.7	70.4
CCCC(=O)N1CCC2(CC1)CN(Cc1ccc(Cl)cc1)[C@@H](CO)c1[nH]c3cc(OC)ccc3c12	12.9	-84.4*	.
C[C@H]1CCCCO[C@H](CN(C)S(=O)(=O)c2ccc(F)cc2)[C@@H](C)CN([C@@H](C)CO)C(=O)c2cc(NC(=O)Cc3ccccc3)ccc2O1	.	-89.3*	90.8
CC(C)NC(=O)Nc1ccc2c(c1)C(=O)N([C@@H](C)CO)C[C@H](C)[C@@H](CN(C)Cc1ccc(Cl)c(Cl)c1)OCCCC[C@H](C)O2	5.3	.	.
COc1ccc(C#Cc2ccc3c(c2)O[C@@H](CN(C)S(=O)(=O)c2ccccc2F)[C@@H](C)CN([C@@H](C)CO)S3(=O)=O)cc1	1.7	-90.1*	.
C[C@H](CO)N1C[C@H](C)[C@@H](CN(C)Cc2cccc(C(=O)O)c2)Oc2cc(C3=CCCC3)ccc2S1(=O)=O	-0.5	-7.6	-41.3
CO[C@@H]1CN(C)C(=O)c2cc(NS(=O)(=O)CC(F)(F)F)ccc2OC[C@@H](C)N(C(=O)NC(C)C)C[C@@H]1C	.	-3.6	53.0
CNC[C@@H]1Oc2cc(C#Cc3ccc(OC)cc3)ccc2S(=O)(=O)N([C@@H](C)CO)C[C@H]1C	2.6	-85.0*	84.7
COc1ccccc1S(=O)(=O)N(C)C[C@H]1OCc2ccccc2-c2c(n(C)c3ccccc23)C(=O)N([C@H](C)CO)C[C@@H]1C	7.5	-84.8*	77.2
C[C@@H]1CN([C@H](C)CO)C(=O)c2cc(NC(=O)Nc3ccccc3)ccc2O[C@@H](C)CCCCO[C@H]1CN(C)S(=O)(=O)c1ccccc1	.	-78.6	31.5
C[C@H]1CN([C@@H](C)CO)S(=O)(=O)c2ccc(C#Cc3ccccc3)cc2O[C@H]1CN(C)C(=O)CN(C)C	25.7	-61.8	40.2
CCCC(=O)Nc1ccc2c(c1)C(=O)N(C)[C@H]1CC[C@@H](CC(=O)NCCc3ccccc3)O[C@H]1CO2	1.0	-10.1	14.7
C[C@@H]1CN([C@H](C)CO)C(=O)c2cc(C3=CCCCC3)cnc2O[C@H]1CN(C)Cc1cccc(F)c1	5.7	-24.5	89.4
